Values joined by “and” are separate entries in the source; they are usually repeats but may differ in a detail not shown here. Equal values may be shown once. Results filed as inconclusive are left out. A structure can be active in one record and inactive in another. Active and inactive are the calls of the source. Calls follow the shape of the dose curve; as a rule, active = well fitted activation curve with a large enough effect; inconclusive = small, poorly fitted or top-dose-only effect; inactive = no such curve, though single readings can be large or run the other way.
Each compound was assayed against Cellular tumor antigen p53 (Homo sapiens) (UniProt P04637) (assay: Primary qHTS for small molecule compounds that upregulate eGFP-tagged delta133p53alpha (in N-terminal) cells. (AID 2060322; also: nearly all actives have a fitted effect of over 75% in size;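 as to activation: cells pre-induced with doxycycline then dosed without doxycycline; series mostly up to about 56 µM; 0% = DMSO vehicle and 100% = reference activator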)). Details: NCI-H358 eGFP-delta133p53alpha fluorescence, 24 h; activation: active compounds read high.
Sequence of Cellular tumor antigen p53 (Homo sapiens) (P04637 whole entry, looked up): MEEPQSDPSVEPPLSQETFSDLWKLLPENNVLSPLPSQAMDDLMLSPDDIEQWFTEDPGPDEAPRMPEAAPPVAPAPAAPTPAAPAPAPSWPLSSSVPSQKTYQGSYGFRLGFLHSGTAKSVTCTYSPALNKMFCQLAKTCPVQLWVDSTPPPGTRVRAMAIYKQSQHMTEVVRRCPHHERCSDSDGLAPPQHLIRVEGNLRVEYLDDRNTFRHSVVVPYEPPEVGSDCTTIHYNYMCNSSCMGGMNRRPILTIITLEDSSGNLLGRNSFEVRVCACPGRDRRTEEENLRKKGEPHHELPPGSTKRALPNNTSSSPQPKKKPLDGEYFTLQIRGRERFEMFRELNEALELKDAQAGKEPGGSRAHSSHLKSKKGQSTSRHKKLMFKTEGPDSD
Source text: Assay Development and Screening Technology
National Center for Advancing Translational Sciences (NCATS),
National Institute of Health (NIH), Rockville, Maryland
Cellular senescence (CS) is one of the hallmarks of aging and age-related diseases. Senescent cells are characterized by an irreversible growth arrest, an increase in senescence-associated beta-galactosidase (SA-beta-gal) activity and p16INK4a expression, an activation of the DNA damage response pathways, and the emergence of a senescence-associated secretory phenotype (SASP).
Delta133p53alpha, a human/primate-specific p53 protein isoform, delays or inhibits the induction of CS and SASP in various types of human cells, including progeria-derived fibroblasts, primary normal astrocytes, and CD8+ T lymphocytes. Induction of delta133p53alpha with small molecule compounds may provide therapeutic opportunities for inhibition of senescence/SASP-associated pathologies in progeria syndromes, astrocyte-mediated neuroprotection in neurodegenerative diseases, and possibly prevention and treatment of a wider range of senescence- and aging-associated diseases.
Here we report the development and validation of a cell-based quantitative high throughput screening (qHTS) assay in 1,536-well format. This qHTS assay uses the NCI-H358 cell line with doxycycline-inducible expression of enhanced green fluorescent protein (eGFP)-tagged delta133p53alpha, which allows efficient and highly quantitative measurement of the protein levels.
PROTOCOL TABLE (as described by Inglese J, Shamu CE and Guy RK. 2007)
SEQUENCE No. (e.g., 1, 2, 3, etc.); […] (e.g., Cells, Incubation, Reagent, etc.); VALUE; DESCRIPTION.
1; Cells; 4uL; 800 doxycycline treated cells / well in doxycycline-free media, 1536-well black, clear-bottom low base Aurora microplates.
2; Compounds; 23 nL; Kalypsis pin tool (Wako) equipped with 1536-well pin heads, 5-azacytidine positive control.
3; Incubation; 24 hr; 37C, 5% CO2; 95% relative humidity.
4; Aspiration; 1x; BioTek EL406 washer dispenser (Agilent).
5; Fixing; 3.5% paraformaldehyde, BioTek EL406 washer dispenser (Agilent).
6; Washing; 1x PBS; BioTek EL406 washer dispenser (Agilent).
7; Nuclei staining; 1:1000 dilution of Hoechst 33342 (Thermofisher), BioTek EL406 washer dispenser (Agilent).
8; Incubation; 20 min; in the dark at room temperature.
9; Washing; 2x, 1x PBS (ThermoFisher), BioTek EL406 washer dispenser (Agilent).
10; Reagent; 10 uL; 1x PBS per well, sealed with clear adhesive tape.
NOTES (numbers refer to sequence numbers above).
1. NCI-H358 cells expressing eGFP-tagged delta133p53alpha were grown in T75 culture flasks and treated with doxycycline for 24h, at 10 ng/ml for eGFP-D133p53a cells (N-terminal cell) and 100 ng/ml for D133p53a-eGFP cells (C-terminal cells). Cells were trypsinized, counted using a Counted 3 Automated Cell Counter (Thermo Fisher), and diluted to a concentration of 200,000 cells/ml. A Multidrop Combi Reagent Dispenser (ThermoFisher) was used to dispense 800 cells/well in […] of doxycycline-free media, into 1536-well black/clear bottom low base plates (AuroraMicroplates).
2. After plating cells, 23 nl of compound library, DMSO vehicle control or positive control (5-azacytidine) were transferred by Pin Tool (Wako). The plate map layout was the same for each plate: (column 1) non-doxycycline treated cells + DMSO vehicle control; (column 2) doxycycline treated cells + DMSO vehicle control baseline; (column 3) doxycycline treated cells + positive control 57.5 uM final concentration 5-azacytidine; (column 4) doxycycline treated cells + serial dilution of 5-azacytidine, 16-point 1:2 titration spanning 1.8 nM to […] final concentration; (columns 5-48) doxycycline treated cells + titration of library compounds.
3. Cells were incubated at 37 °C, 5 % CO2, 95% RH with breathable metal lid for 24h.
4-10. […] After two washes, 10 ul of 1X PBS (Thermo Fisher) was dispensed to each well. Clear adhesive plate seals (VWR) were applied and plates stored at 4 °C.
11. […]
Potency is read from the fitted curve at half-maximal effect.

Which activation does the source give for `Oc1ccccc1-c1cc(-c2ccccc2F)[nH]n1` here?
Its activation is -12.9% (inactive).

How did the Potency turn out when `C=C1C(=O)OC2C(OC(=O)C=C(C)C)C(C)=C3C(=O)C=C(C)C3C(O)C12` (stereo not given) was run?
The Potency was 14.8 µM (active).

How did the activation turn out when `CC1=CCC2C(C)(CO)CCCC2(C)C1CC12OC1C(O)C(CO)=CC2O` (stereo not given) was run?
The activation was 12.2% (inactive).

`COc1cc2nccc(Oc3ccc(NC(=O)Nc4ccc(F)cc4F)c(F)c3)c2cc1OC` was tested. Which activation did it give?
Its activation is 5.39% (inactive).

For `CC1(C)CC[C@]2(CO[C@@H]3O[C@H](CO)[C@@H](O)[C@H](O)[C@H]3O)[C@@H](O)C[C@]3(C)C(=CCC4[C@@]5(C)CC[C@H](O[C@@H]6O[C@H](CO[C@@H]7O[C@H](CO[C@@H]8OC[C@@H](O)[C@H](O)[C@H]8O)[C@@H](O)[C@H](O)[C@H]7O)[C@@H](O)[C@H](O)[C@H]6O)C(C)(C)C5CC[C@]43C)[C@@H]2C1` (stereo not given in full), which activation is on record?
The activation was -2.68% (inactive).

Which activation does the source give for `CCN(CC)CCN` here?
Its activation is -0.837% (inactive).

`COc1ccc(C2(O)CCC(N3CC[C@@H](NC(=O)CNC(=O)c4cccc(C(F)(F)F)c4)C3)CC2)cn1` (stereo not given in full) was tested. Which activation did it give?
The activation was 19.6% (inactive).

`O=C1C=CC2OC(c3ccccc3)C(O)C2O1` (stereo not given) was tested. Which Potency did it give?
Its Potency is 30.1 µM (active).

Which activation does the source give for `C=CC1C(O[C@@H]2O[C@H](CO)[C@@H](O)[C@H](O)[C@H]2O)OC=C(C(=O)OC)C1CC(=O)O` (stereo not given in full) here?
The activation was 23.2% (inactive).

`COc1cc(N2CCN(C)CC2)ccc1Nc1nc(N)c(C(=O)c2c(Cl)cccc2Cl)s1` was tested. Which activation did it give?
Its activation is -2.41% (inactive).

Which activation does the source give for `O=C(O)CCCc1c[nH]c2ccccc12` here?
The activation was -8.68% (inactive) and -9% (inactive).

How did the activation turn out when `COC(=O)C1=COC(O[C@@H]2O[C@H](CO[C@@H]3O[C@H](COC(=O)/C=C\c4ccc(O)cc4)[C@@H](O)[C@H](O)[C@H]3O)[C@@H](O)[C@H](O)[C@H]2O)C2C(CO)=CCC12` (stereo not given in full) was run?
The activation was 33% (inactive).

For `CCOc1nc(NC(=O)Cc2cc(OC)ccc2OC)cc(N)c1C#N`, which activation is on record?
The activation was 15% (inactive).

For `COc1cc(C=CC(=O)CC(=O)C=Cc2ccc(O)c(OC)c2)ccc1O`, which Potency is on record?
The Potency was 39.5 µM (active).

For `CC1(C)O[C@H]2CC(=O)OC[C@]23[C@H]2CC[C@@]4(C)[C@H](c5ccoc5)OC(=O)[C@H]5O[C@]54[C@]2(C)C(=O)C[C@@H]13`, which activation is on record?
Its activation is -25.4% (inactive) and 64.1% (inactive) and 3.82% (inactive).

For `C=C(C(=O)O)C1CCC2(C)CCCC(C)(O)C2C1` (stereo not given), which activation is on record?
Its activation is -5.36% (inactive).

For `CC(=O)OC[C@H]1O[C@@H](n2cnc(N)nc2=O)[C@H](OC(C)=O)[C@@H]1OC(C)=O`, which activation is on record?
The activation was -22.3% (inactive).

For `O=C(O)[C@H]1O[C@H](Oc2cc3oc(-c4ccccc4)cc(=O)c3c(O)c2O)[C@H](O)[C@@H](O)[C@H]1O`, which activation is on record?
The activation was 28.4% (inactive).

Which activation does the source give for `C[C@H](Nc1cc2c(-c3ccc4c(c3)OCO4)noc2cn1)c1ccccc1` here?
Its activation is 4.77% (inactive).

For `C[C@H]1c2cccc(O)c2C(O)=C2C(=O)[C@]3(O)C(O)=C(C(N)=O)C(=O)[C@@H](N(C)C)[C@@H]3[C@@H](O)[C@@H]21`, which activation is on record?
The activation was -2.21% (inactive).

And the Potency?
Its Potency is 15.5 µM (active) and 2.73 µM (active).

Which activation does the source give for `CC1=C2C(=O)C=C(CO[C@@H]3O[C@H](CO)[C@@H](O)[C@H](O)[C@H]3O)[C@@H]2[C@H]2OC(=O)[C@H](C)[C@@H]2CC1` here?
Its activation is -19.6% (inactive).

For `CC(C)COC(=O)c1ccc(N)cc1`, which activation is on record?
The activation was 2.82% (inactive).

With `CCn1cc(NC(=S)Nc2cc(Cl)ccc2OC)c(C(N)=O)n1` as the compound, how does the activation read?
Its activation is -5% (inactive).

Which activation does the source give for `CC(C)CC1NC(=O)C(C)NC(=O)C(CC(C)C)OC(=O)CCCNC1=O` (stereo not given) here?
The activation was -2.68% (inactive).

What does the source list for `CCCOc1ccc(C(=O)OCCN(CC)CC)cc1N`?
Potency: 24.3 µM (active); activation: 9.6% (inactive)

For `CCOc1cc2c(c(F)c1OCC)C(=N)N(CC(=O)c1cc(N3CCOCC3)c(OC)c(C(C)(C)C)c1)C2`, which activation is on record?
The activation was -9.71% (inactive).

With `CC(C)C(O)(CO)CCO[C@@H]1O[C@H](CO[C@H]2OC[C@](O)(CO)[C@H]2O)[C@@H](O)[C@H](O)[C@H]1O` (stereo not given in full) as the compound, how does the activation read?
Its activation is -13% (inactive).

For `C[C@@H](c1ccc2nccn2c1)n1nnc2ncc(-c3cnn(C)c3)nc21`, which activation is on record?
Its activation is 2.86% (inactive).

How did the activation turn out when `CCCC1OC2C[C@@H]3[C@H]4CCC5=CC(=O)C=C[C@]5(C)[C@H]4C(O)C[C@]3(C)[C@]2(C(=O)CO)O1` (stereo not given in full) was run?
Its activation is 16.2% (inactive).

With `Nc1nc(F)nc2c1ncn2[C@@H]1O[C@H](CO)[C@@H](O)[C@@H]1O` as the compound, how does the activation read?
Its activation is -5.02% (inactive) and -9.07% (inactive).

How did the activation turn out when `C=C1C(=O)OC(CCCCCCCC)C1C(=O)O` (stereo not given) was run?
The activation was -0.0763% (inactive).

For `CCC[C@H](N[C@H]1CCc2cc(F)cc(F)c2C1)C(=O)Nc1cn(C(C)(C)CNCC(C)(C)C)cn1`, which activation is on record?
The activation was -12.9% (inactive).

Which activation does the source give for `O=C(NCC(=O)N1CCCCC1)Nc1ccc2nnsc2c1` here?
The activation was -6.7% (inactive).

How did the activation turn out when `CC(=O)NC[C@H]1CN(c2ccc(N3CCN(C(=O)CO)CC3)c(F)c2)C(=O)O1` was run?
The activation was 11.6% (inactive).

For `O=C(O[C@H]1[C@H](Oc2ccc(O)cc2CO)O[C@H](CO)[C@@H](O)[C@@H]1O)c1ccccc1`, which activation is on record?
Its activation is -10.7% (inactive).

Which Potency does the source give for `CC(C)c1c2cc(-c3ccnc(NC4CCC(NC5CCOCC5)CC4)n3)ccc2nn1C` (stereo not given) here?
The Potency was 0.478 µM (active).

How did the activation turn out when `COC1=CC(=O)O[C@@H](/C=C/c2ccccc2)[C@@H]1O` was run?
Its activation is 9.82% (inactive).

How did the Potency turn out when `C=C(C=O)[C@]1(O)C[C@@]2(C)C(=CC1=O)C=C[C@H](OC(=O)/C=C/C=C/[C@H](C)CC)[C@@H]2C` was run?
The Potency was 4.65 µM (active).
